# Measured values published in PubChem BioAssay.
# The source made the active and inactive calls.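 How the source made its calls, unless noted: active means viability at or below 30% in both replicate assays; inconclusive means viability at or below 30% in just one of the two assays; inactive means the rest.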
# Key:
# [1] = reduced viability of SK-BR-3 breast cancer cells – cell-based, 24 h, human, pilot screen (AID 572;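 active means viability at or below 10% of carrier control in both of two separate runs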;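 further: compound exposure lasted between 18 and 24 h rather than exactly 24 h; 100% = carrier-treated control wells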); settings: SK-BR-3 viability, CellTiter-Glo luminescence, at 10 µM, stronger effect = lower value
# [2] = HUVEC growth inhibition – cell-based, human, primary screen (AID 575); settings: HUVEC proliferation, CellTiter-Glo luminescence, 72 h; at 10 µM; stronger effect = lower value;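 further: 100% = median of untreated cell wells with 0.1% DMSO on each plate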
# [3] = H69AR cell proliferation blockers – human, duplicate replicates, primary screen (AID 580;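 active means viability at or under a set limit in both replicates, limit being median viability minus 3 SD, cut at about 48% in these data, passing the limit was not always enough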;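 further: 100% = mean luminescence of untreated wells and 0% = no signal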); settings: H69AR lung tumor cells viability, ATP luminescence, 72 h; at 10 µM; stronger effect = lower value
# [4] = MRP1 drug-resistance reversers in H69AR cells – cell-based, doxorubicin co-treatment, pilot screen (AID 601;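 active means viability loss from added drug above about 55%, and viability with drug at most 40%, in both replicates, limit read from the data, passing the limit was not always enough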); settings: CellTiter-Glo, 72 h, at 10 µM; for differential viability (reversal): stronger effect = higher value
# [5] = yeast transport mutant growth inhibition pilot in 384-well plates, post-Golgi transport modulator project (AID 636; in the data active means inhibition above about 31%); settings: absorbance 615 nm, about 18 h, stronger effect = higher value
# [6] = growth suppression of yeast trafficking mutant, preliminary HTS, modulators of trafficking downstream of Golgi apparatus project, 1536-format plate, OD 615 nm (AID 637; in the data active means inhibition above about 30%); settings: yeast transport mutant growth, absorbance 615 nm, 18 h; stronger effect = higher value
# [7] = H69AR cells + 2 uM doxorubicin, measured here: viability with 2 uM doxorubicin, stronger effect = lower value
# [8] = H69AR cells, compound alone cytotoxicity
SMILES,viability [1],viability [2],viability [3],differential viability (reversal) ([4]; H69AR cells + 2 uM doxorubicin),"viability [4, 7] [%]","viability [4, 8] [%]",inhibition [5],inhibition [6]
Cc1ccccc1Cc1c(C)nc2c(C(=O)N3CCN(Cc4ccc5c(c4)OCO5)CC3)cnn2c1C,103% (inactive),59.6% (inactive),79% (inactive),6.94% (inactive),72.1,79,-1.04% (inactive),1.48% (inactive)
CCCNC(=O)c1cc(-c2ccco2)on1,77% (inactive),88.3% (inactive),97.4% (inactive),–,–,–,-1.87% (inactive),2.73% (inactive)
Cc1ccc(NC(=O)CSc2nnc(-c3ccc(S(=O)(=O)N4CCOCC4)cc3)n2C)cc1,102% (inactive),104% (inactive),98.4% (inactive),3.83% (inactive),94.6,98.4,-3.33% (inactive),-1.64% (inactive)
CC(=O)O[C@]1(C(C)=O)CC[C@H]2[C@@H]3C=C(Cl)C4=CC(=O)CC[C@]4(C)[C@H]3CC[C@@]21C,104% (inactive),93.2% (inactive),–,-23.2% (inactive),54.4,31.2,-1.3% (inactive),-2.5% (inactive)
CCn1nc(C(=O)O)c(=O)c2cc3c(cc21)OCO3,69% (inactive),86.7% (inactive),106% (inactive),6.56% (inactive),99.3,106,-1.17% (inactive),1.83% (inactive)
C=CCn1c(SCC(=O)C(C)(C)C)nnc1-c1ccccn1,88% (inactive),94.4% (inactive),92.2% (inactive),-0.455% (inactive),92.6,92.2,-7.57% (inactive),-3.64% (inactive)
CN1CCN(CCCN2c3ccccc3Sc3ccc(Cl)cc32)CC1,25%,3.48% (active),–,-15.4% (inactive),58.6,43.1,–,–
O=C(C1CCCCC1)N1CCC(c2nc3c(nnn3Cc3ccccc3Cl)c(=O)[nH]2)CC1,90% (inactive),83.6% (inactive),73.9% (inactive),–,–,–,-3.24% (inactive),-9.27% (inactive)
COc1ccc(C)cc1-n1c(N)c(C#N)c(C#N)c1-c1ccc(OC)c(OC)c1OC,97% (inactive),68.7% (inactive),72.9% (inactive),–,–,–,-3.51% (inactive),-1.31% (inactive)
COc1cccc(-c2nnn(CC(=O)O)n2)c1,149% (inactive),100% (inactive),91% (inactive),1.7% (inactive),89.3,91,-1.43% (inactive),1.97% (inactive)
CCn1nnnc1SCC(=O)Nc1nc(-c2cccs2)cs1,110% (inactive),83.8% (inactive),86.5% (inactive),18.2% (inactive),68.3,86.5,-11% (inactive),3.87% (inactive)
O=S1(=O)CCC(N=Cc2cc(Br)ccc2O)C1 (stereo unspecified),94% (inactive),68.9% (inactive),78.1% (inactive),-14.3% (inactive),92.4,78.1,-5.62% (inactive),2.26% (inactive)
CCOC(=O)/C=C1\SCC(=O)N1Cc1nnc(-c2ccccc2Br)o1,107% (inactive),97.5% (inactive),91.3% (inactive),3.01% (inactive),88.2,91.3,-7.81% (inactive),1.82% (inactive)
CCN(CC)c1ccc2c(c1)CCCN2,86.5% (inactive),95.9% (inactive),–,-13.2% (inactive),56.6,43.4,-4.21% (inactive),1.64% (inactive)
CCCc1[nH]nc2c1C(c1cn[nH]c1-c1ccc(F)cc1)C(C#N)=C(N)O2 (stereo unspecified),98.5% (inactive),48.3% (inactive),–,-8.32% (inactive),53.7,45.4,-2.21% (inactive),2.95% (inactive)
O=S1(=O)Nc2c(ccc3cccnc23)-c2ccccc21,122% (inactive),8.06% (active),–,-6.77% (inactive),56,49.2,-7.5% (inactive),9.84% (inactive)
CCSC(SCC)[C@H](O)[C@@H](O)[C@H](O)[C@H](O)CO,103% (inactive),104% (inactive),101% (inactive),6.02% (inactive),94.8,101,-5.19% (inactive),0% (inactive)
CCCCn1cnc2c1c(=O)n(C)c(=O)n2C,77% (inactive),100% (inactive),100% (inactive),11.1% (inactive),89,100,3.24% (inactive),0.18% (inactive)
CC(=O)Nc1c(C(=O)O)[nH]c2ccccc12,103% (inactive),97.9% (inactive),104% (inactive),3.33% (inactive),101,104,-4.46% (inactive),-8.36% (inactive)
CSc1c(C#N)c(N)c(C#N)c2c1COC(C)(C)C2,94% (inactive),90.1% (inactive),88% (inactive),-1.11% (inactive),89.1,88,-11.1% (inactive),2.1% (inactive)
CN(C)CCCN1c2ccccc2Sc2ccc(C(F)(F)F)cc21,4.5% (active),56.8% (inactive),–,-39.3% (inactive),51,11.7,–,–

SMILES,viability [1],viability [2],viability [3],differential viability (reversal) ([4]; H69AR cells + 2 uM doxorubicin),"viability [4, 7] [%]","viability [4, 8] [%]",inhibition [5],inhibition [6]
COC(=O)c1ccc(CSc2ncnc3c2nnn3-c2ccc(OC)cc2)o1,87.5% (inactive),88% (inactive),–,-10.7% (inactive),71.6,60.9,-1.97% (inactive),6.07% (inactive)
COc1cc([C@@H]2[C@H]3CN(C)CC=C3C(C#N)=C(N)C2(C#N)C#N)cc2c1OCO2,101% (inactive),93.1% (inactive),89.8% (inactive),-5.09% (inactive),94.8,89.8,-2.19% (inactive),0.18% (inactive)
CCCCCCCCCCCCCCCC(O)C(N)CO (stereo unspecified),60% (inactive),2.65% (active),–,-0.02% (inactive),1.44,1.42,–,–
C1CCC(C(CC2CCCCN2)C2CCCCC2)CC1 (stereo unspecified),2% (active),2.58% (active),–,0.29% (inactive),1.26,1.55,–,–
Cc1ccc(Cn2c(=N)c(C(=O)NCc3ccco3)cc3c(=O)n4ccccc4nc32)cc1,78% (inactive),96.1% (inactive),–,-0.275% (inactive),47.4,47.1,-5.81% (inactive),-4.36% (inactive)
CCCOc1ccc2nc(NC(=O)OC)[nH]c2c1,95% (inactive),37.3% (inactive),–,-30.4% (inactive),57.3,26.9,-0.52% (inactive),-1.5% (inactive)
O=C(Nc1ccc(-c2nc3ncccc3o2)cc1)c1ccc(Br)o1,97% (inactive),104% (inactive),–,-4.05% (inactive),53.2,49.2,-2.13% (inactive),-0.36% (inactive)
COC(=O)Nc1nc2ccc(C(=O)c3ccccc3)cc2[nH]1,109% (inactive),44.3% (inactive),–,-47.3% (inactive),73.4,26.1,42.3% (active),90.2% (active)
CN1CCN(CCCN2c3ccccc3Sc3ccc(C(F)(F)F)cc32)CC1,91% (inactive),2.21% (active),–,-3.17% (inactive),4.2,1.03,1.43% (inactive),53.8% (active)
OCCN1CCN(CCCN2c3ccccc3Sc3ccc(Cl)cc32)CC1,53% (inactive),1.56% (active),–,-3.86% (inactive),5.27,1.41,-3.38% (inactive),47.3% (active)
CCCn1nc(NC(=O)c2cccs2)c2cc3cc(OC)ccc3nc21,102% (inactive),56.4% (inactive),–,-18.7% (inactive),81.8,63.1,-6.58% (inactive),2.58% (inactive)
COc1cc(/C=C/C(=O)CC(=O)/C=C/c2ccc(O)c(OC)c2)ccc1O,116% (inactive),56.8% (inactive),–,1.03% (inactive),2.06,3.09,-2.34% (inactive),3.5% (inactive)
CN1CCN(c2ccc(Cl)cc2NC(=O)c2cccc(S(=O)(=O)N(C)C)c2)CC1,93% (inactive),71.6% (inactive),–,43.3% (inactive),24.6,67.9,-5.47% (inactive),1.27% (inactive)
CN(C)c1ccc(O)c2c1CC1CC3[C@@H](N(C)C)C(=O)C(C(N)=O)=C(O)[C@]3(O)C(=O)C1=C2O (stereo partly specified),92% (inactive),92.6% (inactive),–,-6.56% (inactive),39.2,32.7,2.73% (inactive),29.7% (inactive)
Oc1c(I)cc(Cl)c2cccnc12,84% (inactive),8.13% (active),–,-10.4% (inactive),46.2,35.8,4.55% (inactive),8.83% (inactive)
Cc1cccc(OCC(=O)Nc2cc(C)ccc2O)c1,105% (inactive),75.3% (inactive),–,-14% (inactive),51.4,37.4,-6.16% (inactive),0.18% (inactive)
CC(=O)O[C@H]1C(=O)[C@]2(C)[C@H]([C@H](OC(=O)c3ccccc3)[C@]3(O)C[C@H](OC(=O)[C@H](O)[C@@H](NC(=O)c4ccccc4)c4ccccc4)C(C)=C1C3(C)C)[C@]1(OC(C)=O)CO[C@@H]1C[C@@H]2O,67% (inactive),38.8% (inactive),–,-69.2% (inactive),81.8,12.6,0.52% (inactive),-0.67% (inactive)
N#C/C(=C\c1ccc(O)c(O)c1)C(=O)NCCCc1ccccc1,88% (inactive),43.4% (inactive),–,-33.4% (inactive),78,44.6,1.04% (inactive),5.5% (inactive)
Oc1c(Cl)cc(Cl)cc1Sc1cc(Cl)cc(Cl)c1O,143% (inactive),1.36% (active),–,0.46% (inactive),11,11.4,-0.78% (inactive),100% (active)
COc1cc(NC(=O)c2ccco2)c(OC)cc1NC(=O)CCC(=O)Nc1cc(C)cc(C)c1,106% (inactive),42.5% (inactive),–,-16.3% (inactive),69.4,53.1,-6.58% (inactive),-0.95% (inactive)
